# Measurements from publication PMC7862700, “An all-to-all approach to the identification of sequence-specific readers for epigenetic DNA modifications on cytosine”.
# Experiments:
# Test in all cases: DAPPL (digital affinity profiling via proximity ligation, sequencing); 10 mM Tris-HCl pH 7.5, 50 mM NaCl, 1 mM DTT, 4% glycerol, room temperature, 30 min; GST-TFs on glutathione beads, 16-mer random dsDNA library, 0.1% formaldehyde crosslink after washing; high values mean tight binding
# [1] = molecular target: T1, FLI1 (Homo sapiens, UniProt Q01543 1-452); settings: protein: recombinant; tags: N-terminal GST; dsDNA, one strand shown
# T1 sequence: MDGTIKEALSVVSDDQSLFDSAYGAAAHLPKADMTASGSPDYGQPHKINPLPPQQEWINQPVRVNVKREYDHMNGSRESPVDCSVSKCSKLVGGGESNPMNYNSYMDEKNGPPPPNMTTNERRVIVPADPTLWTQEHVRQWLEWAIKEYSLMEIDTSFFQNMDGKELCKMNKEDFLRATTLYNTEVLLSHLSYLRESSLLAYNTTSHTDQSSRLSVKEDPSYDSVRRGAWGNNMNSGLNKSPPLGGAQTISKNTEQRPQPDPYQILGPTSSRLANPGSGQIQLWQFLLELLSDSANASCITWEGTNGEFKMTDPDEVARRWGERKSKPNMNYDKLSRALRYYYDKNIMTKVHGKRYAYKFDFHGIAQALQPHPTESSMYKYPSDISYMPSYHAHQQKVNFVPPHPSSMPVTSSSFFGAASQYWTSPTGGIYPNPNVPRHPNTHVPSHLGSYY
# Procedure, shortened: (§1)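 Binding signal is defined as a hexamer's read frequency for one factor over its frequency for the tag-only sample. To obtain reads, GST-fused human transcription factors were expressed in yeast, captured on glutathione beads, barcoded with DNA and pooled with that sample. Pools met 200 nmole of a 16-mer random double-stranded DNA library in Tris/NaCl/DTT/glycerol buffer for 30 min at room temperature before washing, 0.1% formaldehyde crosslinking, proximity ligation (BsaI/T4 ligase, 1 h, 37 °C), PCR and Illumina NextSeq500 sequencing.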
# [2] = molecular target: T2, ELK1 (Homo sapiens, UniProt P19419 1-428); settings: protein: recombinant; tags: N-terminal GST; dsDNA, one strand shown
# T2 sequence: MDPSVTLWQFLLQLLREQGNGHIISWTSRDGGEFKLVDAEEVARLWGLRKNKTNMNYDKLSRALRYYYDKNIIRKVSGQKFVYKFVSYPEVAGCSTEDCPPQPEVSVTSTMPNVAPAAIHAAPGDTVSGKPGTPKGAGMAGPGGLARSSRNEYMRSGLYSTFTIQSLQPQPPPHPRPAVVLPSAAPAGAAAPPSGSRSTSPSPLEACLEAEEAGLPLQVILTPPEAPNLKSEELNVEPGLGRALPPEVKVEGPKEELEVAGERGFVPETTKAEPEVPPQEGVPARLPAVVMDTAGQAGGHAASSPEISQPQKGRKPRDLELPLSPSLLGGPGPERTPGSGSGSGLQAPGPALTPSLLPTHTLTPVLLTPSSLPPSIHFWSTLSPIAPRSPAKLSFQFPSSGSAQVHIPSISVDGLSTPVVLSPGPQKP
# Procedure, shortened: as §1
# [3] = molecular target: T3, GABPA (Homo sapiens, UniProt Q06546 1-454); settings: protein: recombinant; tags: N-terminal GST; dsDNA, one strand shown
# T3 sequence: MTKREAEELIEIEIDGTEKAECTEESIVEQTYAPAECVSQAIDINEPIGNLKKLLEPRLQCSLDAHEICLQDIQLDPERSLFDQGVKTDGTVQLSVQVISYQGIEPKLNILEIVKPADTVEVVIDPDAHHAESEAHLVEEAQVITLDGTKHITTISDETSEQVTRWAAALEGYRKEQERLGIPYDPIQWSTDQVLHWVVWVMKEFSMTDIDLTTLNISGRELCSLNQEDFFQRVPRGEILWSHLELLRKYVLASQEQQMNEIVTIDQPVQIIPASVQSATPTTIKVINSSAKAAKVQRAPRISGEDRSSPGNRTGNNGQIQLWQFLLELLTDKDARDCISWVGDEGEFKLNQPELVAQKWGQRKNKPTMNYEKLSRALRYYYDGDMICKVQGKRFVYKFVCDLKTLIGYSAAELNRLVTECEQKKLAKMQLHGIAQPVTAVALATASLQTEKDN
# Procedure, shortened: as §1
# [4] = molecular target: T4, ERG (Homo sapiens, UniProt P11308 1-479); settings: protein: recombinant; tags: N-terminal GST; dsDNA, one strand shown
# T4 sequence: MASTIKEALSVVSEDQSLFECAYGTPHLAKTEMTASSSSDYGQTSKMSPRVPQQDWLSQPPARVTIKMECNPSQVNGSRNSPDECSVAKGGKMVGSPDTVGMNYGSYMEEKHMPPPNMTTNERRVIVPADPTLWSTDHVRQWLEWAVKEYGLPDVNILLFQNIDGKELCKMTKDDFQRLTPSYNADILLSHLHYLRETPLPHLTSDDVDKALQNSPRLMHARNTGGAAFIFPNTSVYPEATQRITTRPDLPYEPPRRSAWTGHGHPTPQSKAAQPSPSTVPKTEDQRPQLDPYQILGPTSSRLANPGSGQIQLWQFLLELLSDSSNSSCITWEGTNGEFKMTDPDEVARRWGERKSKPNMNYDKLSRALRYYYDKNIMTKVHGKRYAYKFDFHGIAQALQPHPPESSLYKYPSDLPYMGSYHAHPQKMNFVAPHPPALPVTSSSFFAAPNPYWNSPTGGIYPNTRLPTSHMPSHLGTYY
# Procedure, shortened: as §1
# [5] = molecular target: ELF1 (Homo sapiens, UniProt P32519 1-619); settings: protein: recombinant; tags: N-terminal GST; dsDNA, one strand shown
# Procedure, shortened: as §1
# [6] = molecular target: T5, EHF (Homo sapiens, UniProt Q9NZC4 1-300); settings: protein: recombinant; tags: N-terminal GST; dsDNA, one strand shown
# T5 sequence: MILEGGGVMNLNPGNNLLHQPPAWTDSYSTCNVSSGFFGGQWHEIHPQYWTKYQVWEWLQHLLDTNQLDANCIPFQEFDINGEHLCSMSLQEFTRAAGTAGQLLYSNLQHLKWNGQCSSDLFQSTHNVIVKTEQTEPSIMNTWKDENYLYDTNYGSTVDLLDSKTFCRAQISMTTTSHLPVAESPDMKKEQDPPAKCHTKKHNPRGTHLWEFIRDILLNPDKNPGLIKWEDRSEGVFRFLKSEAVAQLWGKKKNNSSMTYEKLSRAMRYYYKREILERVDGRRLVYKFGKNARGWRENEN
# Procedure, shortened: as §1
# [7] = molecular target: SPI1 (Homo sapiens, UniProt P17947 1-270); settings: protein: recombinant; tags: N-terminal GST; dsDNA, one strand shown
# Procedure, shortened: as §1
# [8] = molecular target: SPIB (Homo sapiens, UniProt Q01892 1-262); settings: protein: recombinant; tags: N-terminal GST; dsDNA, one strand shown
# Procedure, shortened: as §1
# [9] = molecular target: T6, ELK3 (Homo sapiens, UniProt P41970 1-407); settings: protein: recombinant; tags: N-terminal GST; dsDNA, one strand shown
# T6 sequence: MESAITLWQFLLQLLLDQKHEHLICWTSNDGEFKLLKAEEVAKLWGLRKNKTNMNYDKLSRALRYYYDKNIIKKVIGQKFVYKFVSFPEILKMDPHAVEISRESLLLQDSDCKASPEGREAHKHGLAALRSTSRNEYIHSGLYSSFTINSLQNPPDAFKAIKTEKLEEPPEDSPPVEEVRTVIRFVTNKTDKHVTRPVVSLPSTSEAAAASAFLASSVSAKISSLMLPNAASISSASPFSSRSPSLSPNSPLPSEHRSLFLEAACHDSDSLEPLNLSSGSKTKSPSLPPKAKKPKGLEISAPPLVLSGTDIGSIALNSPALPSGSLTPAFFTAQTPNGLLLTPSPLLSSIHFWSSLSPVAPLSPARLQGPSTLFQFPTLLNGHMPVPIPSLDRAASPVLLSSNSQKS
# Procedure, shortened: as §1
# [10] = molecular target: T7, FEV (Homo sapiens, UniProt Q99581 1-238); settings: protein: recombinant; tags: N-terminal GST; dsDNA, one strand shown
# T7 sequence: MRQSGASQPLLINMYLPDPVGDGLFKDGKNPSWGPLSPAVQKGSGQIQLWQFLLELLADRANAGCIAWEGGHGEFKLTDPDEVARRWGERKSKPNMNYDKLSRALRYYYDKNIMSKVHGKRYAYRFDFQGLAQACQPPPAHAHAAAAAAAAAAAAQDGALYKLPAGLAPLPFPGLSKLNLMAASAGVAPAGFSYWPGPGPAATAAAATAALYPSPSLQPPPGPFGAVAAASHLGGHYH
# Procedure, shortened: as §1
# [11] = molecular target: ETV5 (Homo sapiens, UniProt P41161 1-510); settings: protein: recombinant; tags: N-terminal GST; dsDNA, one strand shown
# Procedure, shortened: as §1
# [12] = molecular target: HSF1 (Homo sapiens, UniProt Q00613 1-529); settings: protein: recombinant; tags: N-terminal GST; chain copies: 3; dsDNA, one strand shown
# Procedure, shortened: as §1
# [13] = molecular target: T8, SPIC (Homo sapiens, UniProt Q8N5J4 1-248); settings: protein: recombinant; tags: N-terminal GST; dsDNA, one strand shown
# T8 sequence: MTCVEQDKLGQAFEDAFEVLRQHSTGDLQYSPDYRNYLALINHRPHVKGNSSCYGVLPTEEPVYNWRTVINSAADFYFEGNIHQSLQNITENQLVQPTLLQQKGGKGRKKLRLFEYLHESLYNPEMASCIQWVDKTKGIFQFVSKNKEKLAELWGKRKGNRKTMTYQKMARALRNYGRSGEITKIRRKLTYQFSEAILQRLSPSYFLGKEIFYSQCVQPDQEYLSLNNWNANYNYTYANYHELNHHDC
# Procedure, shortened: as §1
# [14] = molecular target: ELF4 (Homo sapiens, UniProt Q99607 1-663); settings: protein: recombinant; tags: N-terminal GST; dsDNA, one strand shown
# Procedure, shortened: as §1
# [15] = molecular target: T9, ELK4 (Homo sapiens, UniProt P28324-2 1-405); settings: protein: recombinant; tags: N-terminal GST; dsDNA, one strand shown
# T9 sequence: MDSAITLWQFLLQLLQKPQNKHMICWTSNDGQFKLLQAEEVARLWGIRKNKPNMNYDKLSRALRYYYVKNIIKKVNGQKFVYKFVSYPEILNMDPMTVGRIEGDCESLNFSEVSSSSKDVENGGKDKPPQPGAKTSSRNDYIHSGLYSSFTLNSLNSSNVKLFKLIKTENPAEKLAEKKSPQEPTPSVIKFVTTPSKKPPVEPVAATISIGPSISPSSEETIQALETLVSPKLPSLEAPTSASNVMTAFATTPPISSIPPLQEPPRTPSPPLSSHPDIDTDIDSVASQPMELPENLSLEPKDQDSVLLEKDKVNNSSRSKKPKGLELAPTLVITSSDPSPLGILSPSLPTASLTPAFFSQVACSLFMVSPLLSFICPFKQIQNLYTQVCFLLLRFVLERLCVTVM
# Procedure, shortened: as §1
# [16] = molecular target: T10, ETV2 (Homo sapiens, UniProt O00321 1-342); settings: protein: recombinant; tags: N-terminal GST; dsDNA, one strand shown
# T10 sequence: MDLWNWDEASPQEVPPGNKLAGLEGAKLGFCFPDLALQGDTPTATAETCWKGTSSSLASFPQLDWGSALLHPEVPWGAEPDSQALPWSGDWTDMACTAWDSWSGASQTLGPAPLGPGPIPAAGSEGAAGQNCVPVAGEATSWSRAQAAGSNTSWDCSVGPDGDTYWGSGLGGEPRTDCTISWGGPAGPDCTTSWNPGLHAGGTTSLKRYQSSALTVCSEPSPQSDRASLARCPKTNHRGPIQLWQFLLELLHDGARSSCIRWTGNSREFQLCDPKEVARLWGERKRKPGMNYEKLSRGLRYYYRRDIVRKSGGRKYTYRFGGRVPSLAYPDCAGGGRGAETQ
# Procedure, shortened: as §1
# [17] = molecular target: T11, ELF3 (Homo sapiens, UniProt P78545 1-371); settings: protein: recombinant; tags: N-terminal GST; dsDNA, one strand shown
# T11 sequence: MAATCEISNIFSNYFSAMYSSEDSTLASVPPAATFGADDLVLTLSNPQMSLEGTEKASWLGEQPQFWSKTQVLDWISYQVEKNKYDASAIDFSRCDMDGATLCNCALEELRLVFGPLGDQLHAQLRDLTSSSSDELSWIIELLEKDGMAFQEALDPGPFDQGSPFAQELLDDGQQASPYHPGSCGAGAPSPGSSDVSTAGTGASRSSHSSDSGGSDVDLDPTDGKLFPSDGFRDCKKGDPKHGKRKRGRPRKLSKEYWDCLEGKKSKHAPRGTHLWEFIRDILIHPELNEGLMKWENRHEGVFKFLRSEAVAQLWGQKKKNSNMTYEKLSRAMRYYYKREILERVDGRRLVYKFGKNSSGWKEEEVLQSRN
# Procedure, shortened: as §1
# [18] = molecular target: CRX (Homo sapiens, UniProt O43186 1-299); settings: protein: recombinant; tags: N-terminal GST; dsDNA, one strand shown
# Procedure, shortened: as §1
# [19] = molecular target: ETV1 (Homo sapiens, UniProt P50549 1-477); settings: protein: recombinant; tags: N-terminal GST; dsDNA, one strand shown
# Procedure, shortened: as §1
# ETV5, sequence (P41161 whole entry): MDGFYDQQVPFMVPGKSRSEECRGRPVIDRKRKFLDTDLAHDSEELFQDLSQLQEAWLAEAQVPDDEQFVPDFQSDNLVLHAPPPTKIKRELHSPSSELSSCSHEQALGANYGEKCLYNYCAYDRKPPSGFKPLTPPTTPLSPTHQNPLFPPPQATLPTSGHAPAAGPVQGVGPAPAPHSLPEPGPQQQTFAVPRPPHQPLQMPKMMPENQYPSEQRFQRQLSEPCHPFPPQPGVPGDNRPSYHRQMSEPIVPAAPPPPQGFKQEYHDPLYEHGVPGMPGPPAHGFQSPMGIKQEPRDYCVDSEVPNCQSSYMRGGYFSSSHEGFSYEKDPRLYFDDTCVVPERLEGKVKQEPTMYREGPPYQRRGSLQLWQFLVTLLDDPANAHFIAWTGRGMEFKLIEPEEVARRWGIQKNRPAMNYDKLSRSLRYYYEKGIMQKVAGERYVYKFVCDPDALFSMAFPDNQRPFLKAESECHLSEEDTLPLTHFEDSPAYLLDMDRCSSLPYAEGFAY
# ELF1, sequence (P32519 whole entry): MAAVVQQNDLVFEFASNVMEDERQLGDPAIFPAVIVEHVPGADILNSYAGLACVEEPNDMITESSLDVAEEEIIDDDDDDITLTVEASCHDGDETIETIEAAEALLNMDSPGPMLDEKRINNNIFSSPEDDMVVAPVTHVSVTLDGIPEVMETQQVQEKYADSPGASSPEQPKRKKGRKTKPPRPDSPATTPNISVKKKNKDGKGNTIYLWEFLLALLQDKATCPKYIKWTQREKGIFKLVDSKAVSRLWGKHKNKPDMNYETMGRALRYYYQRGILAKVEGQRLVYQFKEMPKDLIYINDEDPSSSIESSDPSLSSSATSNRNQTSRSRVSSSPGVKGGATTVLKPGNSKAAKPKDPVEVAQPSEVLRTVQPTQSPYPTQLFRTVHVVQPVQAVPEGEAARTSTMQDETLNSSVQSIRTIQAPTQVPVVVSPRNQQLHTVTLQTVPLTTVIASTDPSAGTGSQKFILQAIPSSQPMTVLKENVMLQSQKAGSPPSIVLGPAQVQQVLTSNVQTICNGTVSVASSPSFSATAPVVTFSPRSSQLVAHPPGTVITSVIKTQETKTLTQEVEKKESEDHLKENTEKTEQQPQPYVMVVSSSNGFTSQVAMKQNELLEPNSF
# CRX, sequence (O43186 whole entry): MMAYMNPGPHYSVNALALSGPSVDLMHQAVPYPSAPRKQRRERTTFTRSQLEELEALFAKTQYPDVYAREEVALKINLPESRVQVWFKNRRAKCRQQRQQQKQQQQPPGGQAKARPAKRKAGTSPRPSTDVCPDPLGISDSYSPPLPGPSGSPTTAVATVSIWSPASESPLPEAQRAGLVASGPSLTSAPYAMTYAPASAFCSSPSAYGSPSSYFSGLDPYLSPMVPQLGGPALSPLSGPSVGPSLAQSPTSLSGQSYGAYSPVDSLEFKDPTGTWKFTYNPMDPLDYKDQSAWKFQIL
# SPIB, sequence (Q01892 whole entry): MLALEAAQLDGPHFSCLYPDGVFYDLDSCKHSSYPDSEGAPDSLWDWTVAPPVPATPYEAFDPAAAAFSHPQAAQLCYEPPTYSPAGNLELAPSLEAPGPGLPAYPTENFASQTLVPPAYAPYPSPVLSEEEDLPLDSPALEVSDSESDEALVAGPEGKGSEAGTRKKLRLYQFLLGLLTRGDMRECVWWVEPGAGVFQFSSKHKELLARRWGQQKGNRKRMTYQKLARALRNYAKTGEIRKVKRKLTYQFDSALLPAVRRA
# ETV1, sequence (P50549 whole entry): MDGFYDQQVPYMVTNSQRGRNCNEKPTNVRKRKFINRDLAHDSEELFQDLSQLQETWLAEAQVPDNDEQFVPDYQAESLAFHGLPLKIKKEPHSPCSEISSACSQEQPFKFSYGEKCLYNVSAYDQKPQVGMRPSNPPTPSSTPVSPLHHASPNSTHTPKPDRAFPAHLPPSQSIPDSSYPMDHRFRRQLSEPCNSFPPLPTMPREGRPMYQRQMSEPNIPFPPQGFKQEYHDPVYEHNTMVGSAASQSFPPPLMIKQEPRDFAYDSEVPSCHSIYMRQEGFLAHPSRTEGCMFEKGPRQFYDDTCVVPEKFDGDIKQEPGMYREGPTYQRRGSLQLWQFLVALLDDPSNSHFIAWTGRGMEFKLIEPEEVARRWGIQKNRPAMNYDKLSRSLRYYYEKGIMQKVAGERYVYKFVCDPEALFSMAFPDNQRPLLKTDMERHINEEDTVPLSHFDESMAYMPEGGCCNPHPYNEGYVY
# ELF4, sequence (Q99607 whole entry): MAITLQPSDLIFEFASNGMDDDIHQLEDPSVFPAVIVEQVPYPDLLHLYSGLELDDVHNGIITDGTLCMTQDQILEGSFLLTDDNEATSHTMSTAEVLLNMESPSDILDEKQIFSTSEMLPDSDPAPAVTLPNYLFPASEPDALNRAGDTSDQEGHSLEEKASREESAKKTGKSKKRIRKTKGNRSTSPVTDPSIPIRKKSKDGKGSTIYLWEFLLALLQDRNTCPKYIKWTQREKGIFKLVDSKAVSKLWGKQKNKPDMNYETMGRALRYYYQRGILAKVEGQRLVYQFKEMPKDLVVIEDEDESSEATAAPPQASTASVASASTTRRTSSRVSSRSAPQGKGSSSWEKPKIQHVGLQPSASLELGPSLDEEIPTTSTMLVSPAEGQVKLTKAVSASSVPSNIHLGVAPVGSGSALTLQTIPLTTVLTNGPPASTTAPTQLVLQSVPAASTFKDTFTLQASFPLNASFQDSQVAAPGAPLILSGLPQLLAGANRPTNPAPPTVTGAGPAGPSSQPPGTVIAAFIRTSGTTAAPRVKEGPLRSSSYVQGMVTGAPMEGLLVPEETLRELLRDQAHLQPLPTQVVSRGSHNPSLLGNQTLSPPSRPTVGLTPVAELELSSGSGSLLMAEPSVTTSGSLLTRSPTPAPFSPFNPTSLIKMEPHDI
# HSF1, sequence (Q00613 whole entry): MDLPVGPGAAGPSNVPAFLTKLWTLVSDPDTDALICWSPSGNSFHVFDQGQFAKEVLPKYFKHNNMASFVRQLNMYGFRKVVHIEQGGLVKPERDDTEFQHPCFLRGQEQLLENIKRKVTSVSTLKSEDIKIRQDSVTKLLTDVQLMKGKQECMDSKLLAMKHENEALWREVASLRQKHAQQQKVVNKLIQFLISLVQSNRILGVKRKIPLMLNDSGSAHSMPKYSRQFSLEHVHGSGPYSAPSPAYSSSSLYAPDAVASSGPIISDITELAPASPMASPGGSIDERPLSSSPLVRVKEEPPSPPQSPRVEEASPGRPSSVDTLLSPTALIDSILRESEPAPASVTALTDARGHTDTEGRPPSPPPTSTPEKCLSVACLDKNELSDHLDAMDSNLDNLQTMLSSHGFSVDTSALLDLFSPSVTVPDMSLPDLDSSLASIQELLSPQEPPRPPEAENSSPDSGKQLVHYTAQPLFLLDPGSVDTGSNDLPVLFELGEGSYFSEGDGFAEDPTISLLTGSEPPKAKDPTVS
sequence,measurement,setting,value
GATGGC,binding signal,[1],"1.27 fold enrichment (6-mer frequency, TF over GST control)"
same,binding signal,[2],"1.36 fold enrichment (6-mer frequency, TF over GST control)"
same,binding signal,[3],"1.34 fold enrichment (6-mer frequency, TF over GST control)"
same,binding signal,[4],"1.3 fold enrichment (6-mer frequency, TF over GST control)"
same,binding signal,[5],"1.34 fold enrichment (6-mer frequency, TF over GST control)"
same,binding signal,[6],"1.33 fold enrichment (6-mer frequency, TF over GST control)"
same,binding signal,[7],"1.37 fold enrichment (6-mer frequency, TF over GST control)"
same,binding signal,[8],"1.41 fold enrichment (6-mer frequency, TF over GST control)"
same,binding signal,[9],"1.19 fold enrichment (6-mer frequency, TF over GST control)"
same,binding signal,[10],"1.33 fold enrichment (6-mer frequency, TF over GST control)"
same,binding signal,[11],"1.26 fold enrichment (6-mer frequency, TF over GST control)"
same,binding signal,[12],"1.1 fold enrichment (6-mer frequency, TF over GST control)"
same,binding signal,[13],"1.45 fold enrichment (6-mer frequency, TF over GST control)"
same,binding signal,[14],"1.4 fold enrichment (6-mer frequency, TF over GST control)"
same,binding signal,[15],"1.3 fold enrichment (6-mer frequency, TF over GST control)"
same,binding signal,[16],"1.21 fold enrichment (6-mer frequency, TF over GST control)"
same,binding signal,[17],"1.47 fold enrichment (6-mer frequency, TF over GST control)"
same,binding signal,[18],"1.11 fold enrichment (6-mer frequency, TF over GST control)"
same,binding signal,[19],"1.31 fold enrichment (6-mer frequency, TF over GST control)"
